The values below come from PubChem BioAssay (NCI).

About 83,000 compounds went through this panel and 20% of them were active in at least one assay; those are over-represented in the sample as a whole.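 Interpretation: 100, growth as untreated; towards 0, rising growth inhibition; 0, no net growth; 0 to -100, cell death. Compounds scoring below 10 were considered active.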 A number with no mark means an inactive call. Calls of active or inactive are those of the source.

Test systems include HCT-15 colon; HT29 colon; SNB-75 CNS; SNB-19 CNS; U251 CNS; PC-3 prostate; SK-MEL-5 melanoma; UACC-62 melanoma; SK-MEL-28 melanoma; SK-MEL-2 melanoma; EKVX NSCLC; SN12C renal; UO-31 renal; TK-10 renal; ACHN renal; CAKI-1 renal; A498 renal; CCRF-CEM leukemia; MOLT-4 leukemia; LOX IMVI melanoma.
Common to all, as to assay: NCI-60 one-dose screen, 48 h (100 = growth as untreated, 0 = no growth, -100 = all killed)
Common to all, as to conditions: 10 µM unless noted

With `CCCCCCCCCCCC(=O)NC(C)(C)C(=O)N1CCCC1C(=O)NC(C)(C)C(=O)NC(C)(C)C(=O)N1CCCC1C(=O)NC(C)(C)C(=O)NC(C)(C)C(=O)N1CCCC1C(=O)NC(C)C(=O)NCCC(=O)NC(C)C(=O)NC(C)(C)C(=O)NC(C)(C)C(=O)NC(C)(C)C(=O)NCCC(=O)NC(C)(C)C(=O)NC(C)(C)C(=O)NC(C)(C)C(=O)NC(C)C(=O)NCCC(=O)O` (stereo unspecified), the growth in the experiment on HCT-15 colon was -96.5% (active); in the experiment with HT29 colon, -86.6% (active); in the experiment on SNB-75 CNS, -89.7% (active); in the experiment with SNB-19 CNS, -97.4% (active); in the experiment with U251 CNS it was -94.7% (active); in the experiment with PC-3 prostate, -93% (active). Also, the growth in the experiment with SK-MEL-5 melanoma is -98.5% (active); in the experiment with UACC-62 melanoma, -90.9% (active); with SK-MEL-28 melanoma it was -93.8% (active); with SK-MEL-2 melanoma, -96.2% (active); in the experiment on EKVX NSCLC, -88.5% (active); in the experiment with SN12C renal, -94% (active). Further, the growth is -99.7% (active) in the experiment with UO-31 renal; -97.1% (active) in the experiment on TK-10 renal; -100% (active) with ACHN renal; -94.2% (active) in the experiment on CAKI-1 renal; -98.5% (active) in the experiment on A498 renal; -55.6% (active) with CCRF-CEM leukemia. The growth in the experiment with MOLT-4 leukemia was -67.9% (active).
Turning to `CC1(C)CC[C@]23CC[C@]4(C)[C@H](CC[C@@H]5[C@@]6(C)CC[C@H](NCO)C(C)(C)[C@@H]6CC[C@]54C)[C@H]2[C@H]1OC3`, the growth in the experiment on HCT-15 colon was -13.5% (active); in the experiment on HT29 colon, 17.9%; in the experiment with SNB-75 CNS, 86.5%; with SNB-19 CNS, 36.9%; in the experiment with U251 CNS, 1.32% (active); in the experiment on PC-3 prostate, 75%. Also, the growth with SK-MEL-5 melanoma is 97.7%; in the experiment with UACC-62 melanoma, 99.6%; in the experiment on LOX IMVI melanoma it was -89.9% (active); with SK-MEL-2 melanoma, 97.2%; with EKVX NSCLC, 93.9%; with SN12C renal, 43.3%. For the same compound, the growth in the experiment on UO-31 renal is 73.9%; in the experiment on ACHN renal it was 26.4%; with CAKI-1 renal it was 29.3%; in the experiment on A498 renal, 106%; with CCRF-CEM leukemia, 36.5%; in the experiment with MOLT-4 leukemia it was 15%.
Turning to `CCCCN1C(=O)/C(=c2\sc3n(c2=O)C2C(NN=3)N(CC)C(=O)N2CC)c2cccc(C)c21` (stereo unspecified), the growth in the experiment with HCT-15 colon is 14.9%; in the experiment on HT29 colon it was 16.5%; with SNB-75 CNS, 14.1%; with SNB-19 CNS it was 39.4%; in the experiment on U251 CNS, 39.1%; with PC-3 prostate, 34.4%. For the same compound, the growth with SK-MEL-5 melanoma was 29.6%; in the experiment on UACC-62 melanoma, 38.7%; in the experiment with SK-MEL-28 melanoma it was 68.2%; in the experiment on SK-MEL-2 melanoma it was 97.6%; in the experiment with EKVX NSCLC, 46.6%; in the experiment on SN12C renal, 62%. Moreover, the growth in the experiment on UO-31 renal is 54.7%; in the experiment on TK-10 renal, 82.9%; with ACHN renal, 47.2%; with CAKI-1 renal it was 35.3%; with A498 renal, 5.04% (active); in the experiment on CCRF-CEM leukemia it was 18.7%. Moreover, in the experiment on MOLT-4 leukemia, the growth is 45.1%.
As for `N#Cc1cccc(-c2cc(-c3ccc4c(c3)OCCO4)[nH]n2)c1`, the growth with HCT-15 colon was 23.2%; in the experiment on HT29 colon, 11.2%; in the experiment with SNB-75 CNS it was 10.6%; in the experiment on SNB-19 CNS, 36.6%; with U251 CNS, 30.2%; with PC-3 prostate, 39.7%. Also, the growth with SK-MEL-5 melanoma is 12.1%; in the experiment with UACC-62 melanoma it was 41.7%; in the experiment on SK-MEL-28 melanoma, 55.9%; in the experiment on SK-MEL-2 melanoma, 47.3%; with EKVX NSCLC it was 63.3%; in the experiment on SN12C renal it was 49.2%. The growth with UO-31 renal was 42.8%; in the experiment on TK-10 renal, 76.8%; in the experiment on ACHN renal, 44.2%; with CAKI-1 renal, 35.8%; in the experiment with A498 renal, 28.4%; in the experiment with CCRF-CEM leukemia, 14.2%. In addition, in the experiment on MOLT-4 leukemia, the growth was 23%.
For `CC(Nc1ncnc2ccc(-c3cnc4cnccn34)cc12)c1ccccc1` (stereo unspecified), the growth in the experiment with HCT-15 colon is 67.7%; in the experiment with HT29 colon it was 71.1%; in the experiment with SNB-75 CNS, 80.9%; with SNB-19 CNS it was 56.8%; in the experiment on U251 CNS, 76.1%; in the experiment on PC-3 prostate it was 63.8%. Besides, the growth in the experiment with SK-MEL-5 melanoma was 18.1%; in the experiment with UACC-62 melanoma, 53.9%; with SK-MEL-28 melanoma it was 78.7%; in the experiment on SK-MEL-2 melanoma, 64%; with EKVX NSCLC it was 30.4%; in the experiment on SN12C renal, 51.9%. For the same compound, the growth in the experiment on UO-31 renal is 15.7%; in the experiment with TK-10 renal, 20.9%; in the experiment with ACHN renal, 22.8%; in the experiment with CAKI-1 renal it was 27.6%; with A498 renal it was 65.3%; with CCRF-CEM leukemia, 61.1%. For the same compound, the growth in the experiment with MOLT-4 leukemia is 37.5%.
Consider `CCOC(=O)c1cnc2c(-c3ccc(Cl)c(Cl)c3)cnn2c1`, for which the growth with HCT-15 colon is 40.8%; in the experiment with HT29 colon, 56.8%; with SNB-75 CNS, 59.9%; in the experiment with SNB-19 CNS, 82.5%; in the experiment with U251 CNS, 80.4%; in the experiment on PC-3 prostate it was 73%. The growth is 79.8% with SK-MEL-5 melanoma; 60.8% in the experiment on UACC-62 melanoma; 80.4% with SK-MEL-28 melanoma; 83.9% with SK-MEL-2 melanoma; 81.3% in the experiment on EKVX NSCLC; 95.7% in the experiment with SN12C renal. Further, the growth in the experiment on UO-31 renal is 80.2%; with TK-10 renal it was 117%; with ACHN renal, 104%; with CAKI-1 renal, 67.2%; in the experiment on A498 renal, 82.8%; with CCRF-CEM leukemia, 68.4%. Further, the growth with MOLT-4 leukemia is 62.3%.
Consider `COc1cc(-c2nc(-c3ccccc3)[nH]c2-c2ccnc(NCCCNS(=O)(=O)c3cccc(F)c3)n2)ccc1F`, for which the growth is 72.7% in the experiment with HCT-15 colon; 83.2% with HT29 colon; 112% with SNB-75 CNS; 107% in the experiment on SNB-19 CNS; 95.9% with U251 CNS; 62.9% with PC-3 prostate. In addition, the growth in the experiment with SK-MEL-5 melanoma was 92%; with UACC-62 melanoma, 99.8%; in the experiment with SK-MEL-28 melanoma, 100%; in the experiment with SK-MEL-2 melanoma, 105%; with EKVX NSCLC, 80.8%; in the experiment on SN12C renal, 93.8%. Also, the growth in the experiment with UO-31 renal is 89.2%; in the experiment on TK-10 renal, 137%; with ACHN renal, 88.7%; with CAKI-1 renal, 106%; in the experiment with A498 renal, 68.9%; in the experiment with CCRF-CEM leukemia it was 66%. For the same compound, the growth in the experiment with MOLT-4 leukemia is 54.4%.
As to `COc1ccc2c(c1)c(-c1nc(N)nnc1-c1c[nH]c3ccccc13)cn2C`, the growth in the experiment on HCT-15 colon is 22.9%; in the experiment with HT29 colon it was 14.5%; with SNB-75 CNS, -11.9% (active); with SNB-19 CNS, 31.5%; with U251 CNS, 24.6%; in the experiment on PC-3 prostate it was 43.4%. The growth in the experiment with SK-MEL-5 melanoma is 26%; in the experiment on UACC-62 melanoma it was 26.1%; with LOX IMVI melanoma, 33.1%; in the experiment with SK-MEL-2 melanoma it was 52.6%; in the experiment on EKVX NSCLC, 43.9%; in the experiment with SN12C renal, 53.6%. Besides, the growth in the experiment on UO-31 renal is 50.9%; in the experiment on TK-10 renal, 92.8%; in the experiment on ACHN renal, 44.7%; with CAKI-1 renal, 31.1%; in the experiment with A498 renal, 4.9% (active); in the experiment with CCRF-CEM leukemia it was 28.7%. The growth with MOLT-4 leukemia was 25.5%.
